Source: PubChem
An excerpt weighted towards active compounds, which were near 7.2% of everything screened.
FMDV antiviral: foot and mouth disease virus antiviral activity; FMDV antiviral cell-based qHTS; Potency, µM (titrated, usually from 57.9 µM), for inactives: at the highest dose activity change, negative = inhibition, hits mostly inhibitors; actives 1.2% (n = 410,000); calls by dose curve; tested in HEK293T cells; note: read-out not given here; potency is the fitted concentration of half-maximal effect; % is set by controls: 0 for no effect and ±100 for the full control effect; nearly all actives have a fitted effect of over 45% in size
HCV inhibitor: blocks hepatitis C virus; Potency, µM (doses to about 41.8 µM), inactives show at the top dose activity change, negative = inhibition, hits mostly inhibitors; Huh7.5.1 HCVcc-Cre infection, luciferase reporter, 44 h; actives 3.4% (n = 340,000); note: potency is the fitted concentration of half-maximal effect; % is set by controls: 0 for no effect and ±100 for the full control effect
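1,000 cells/well; 4 h culture; + compound; + HCVcc-Cre (~0.5 moi); 44 h; luciferase substrate, RT 15 min; read 15 sec.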
RE007 growth inh: less growth of the S. pombe RE007 Vpr strain. S. pombe RE007 Vpr strain, BacTiter-Glo ATP luminescence, 24 h. Potency, µM (doses to about 92.2 µM), for the others: at the highest dose activity change, negative = less growth, hits mostly inhibitors. actives 0.21% (n = 360,000); active = well fitted falling curve with a large enough effect; inconclusive = small, poorly fitted or top-dose-only effect; inactive = no such curve, though single readings can be large or run the other way; note: potency is the fitted concentration of half-maximal effect; % is set by controls: 0 for no effect and ±100 for the full control effect; nearly all actives have a fitted effect of over 50% in size
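Fission yeast strain RE007, carrying one chromosomally integrated HIV-1 vpr copy, was seeded at OD 0.01 in PMG+AL medium with 23 nL pinned compound. After 24 h at 30 °C and 99% humidity, viability was read by BacTiter-Glo luminescence.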
LASV entry inh: blocks Lassa virus binding to or entry into cells; Lassa virus pseudotype entry inhibition, cell reporter; Potency, µM (titrated, usually from 37.9 µM), without a hit: at the top dose activity change, negative = inhibition, hits mostly inhibitors; actives 1.2% (n = 300,000); AID 540256; calls by dose curve; tested in HEK293 cells; note: potency is the fitted concentration of half-maximal effect; % is set by controls: 0 for no effect and ±100 for the full control effect; nearly all actives have a fitted effect of over 50% in size
Sm TGR block: inhibitors of Schistosoma mansoni thioredoxin glutathione reductase. Q962Y6. purified TGR, DTNB reduction, TNB absorbance 405 nm. Potency, µM (titrated, usually from 114 µM), without a hit: at the highest dose activity change, negative = inhibition, actives largely listed as inhibitors. actives 3% (n = 360,000); note: potency is the fitted concentration of half-maximal effect; % is set by controls: 0 for no effect and ±100 for the full control effect; nearly all actives have a fitted effect of over 60% in size
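TGR 20 nM + NADPH 100 uM (dispensed conc.), cpd preinc 15 min RT; start with NADPH (500 uM addition) then DTNB (15 mM addition). Kinetic TNB absorbance, 405 nm filter. Four-parameter Hill fit across titration.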
Marburg entry inh: Marburg virus entry inhibition; Marburg virus pseudotyped entry inhibition, cell reporter; actives 1.8% (n = 300,000); AID 540276; Potency, µM (series often up to 37.8 µM), inactives show at the highest dose activity change, negative = inhibition, most hits filed as inhibitors; calls by dose curve; tested in HEK293 cells; note: potency is the fitted concentration of half-maximal effect; % is set by controls: 0 for no effect and ±100 for the full control effect
G2M arrest HeLa: inducers of G2/M cell cycle arrest in HeLa cells. shares compounds with Marburg entry inh. HeLa cell cycle G2/M arrest, Hoechst DNA content imaging. Potency, µM, usual class: inhibitors. actives 60% (n = 25)
WI-38 tox: WI-38 cytotoxicity of perinucleolar compartment inhibitors | shares compounds with Marburg entry inh | AID 2729 | WI-38 normal lung fibroblasts, ATPLite luminescence ATP viability, 24 h | 120 tested, under 10 active | Potency, µM (doses to about 46.1 µM), inactives show at the top dose activity change, negative = cytotoxicity, actives largely listed as inhibitors
PNC assembly inh: confirmation of perinucleolar compartment assembly inhibitors. shares compounds with Marburg entry inh. PC3M PTB-GFP, PNC prevalence imaging, 16 h. Potency, µM (doses to about 46.1 µM), inactives show at the highest dose activity, negative = PNC inhibition, hits mostly inhibitors. actives 50% (n = 120). AID 2730
PC3M caspase: PC3M caspase 3/7 activation by PNC inhibitor hits | PC3M-GFP caspase 3/7 activation, luminescence, 24 h | activity change, positive = activation, % at 46.1 µM | shares compounds with Marburg entry inh | 120 tested, under 10 active
Starred values were filed as active, the others as inactive; u = inconclusive; x = no result shown; [ ] = dose if it differs, or a comment. Unless noted, calls come from the whole dose curve; as a rule, active = well fitted curve in the direction sought with a large enough effect; inconclusive = small, poorly fitted or top-dose-only effect, or another doubt; inactive = no such curve, though single readings can be large; an effect the other way counts as inactive or inconclusive.

SMILES | FMDV antiviral | HCV inhibitor | RE007 growth inh | LASV entry inh | Sm TGR block | Marburg entry inh | WI-38 tox | PNC assembly inh | PC3M caspase | others
CCc1ccccc1NS(=O)(=O)c1ccc2c(c1)CC(=O)N2 | 3% | x | x | 5%[46.1 µM] | -2% | 30%[46.1 µM] | x | x | x
Cc1cccc(N2CCN(C(=O)C3CCN(C(=O)c4cc5sccc5n4C)CC3)CC2C)c1 (stereo unspecified) | u | x | x | x | 1% | u | x | x | x
COc1ccc(C(=O)Nc2nc3c(s2)CCCC3)cc1S(=O)(=O)N1CCCc2ccccc21 | 16% | u | -18% | u | 1% | u | 26% | 5µM* | -2
O=c1[nH]cnc2c1C(c1ccccc1[N+](=O)[O-])c1c(nc[nH]c1=O)O2 | -15% | 9% | 10% | -6% | 0% | 1% | u | -22% | 1
COc1cc(C(=O)Oc2ccccc2/C=N/NC(=O)c2ccc(Cl)cc2)cc(OC)c1OC | 7% | 2.8µM* | -1% | 11µM* | 5% | 12µM* | u | u | -3
CC(NC(=O)c1cc(F)ccc1F)c1nnc2n1CCN(Cc1ccccc1O)CC2 (stereo unspecified) | 1% | x | x | x | x | x | x | x | x
Cc1cc(C)nc(S[C@H]2C[C@@H](C(=O)N3CCN(c4ccccc4F)CC3)N(Cc3ccccc3C(F)(F)F)C2)n1 | 4% | x | x | x | x | x | x | x | x
COC(=O)c1c(-c2ccccc2)csc1NC(=O)c1c(-c2ccccc2)noc1C | u | u | 2% | 0.89µM* | 3% | 1µM* | 13% | 4µM* | 1
C#CCn1c(S(=O)(=O)Cc2ccc(F)cc2)nc(-c2ccccc2)c1-c1ccccc1 | u | u | -4% | 3.7µM* | -1% | 0.92µM* | -24% | 7.9µM* | -3
CN(/N=C/c1ccc([N+](=O)[O-])o1)c1ccccc1 | 0% | -6% | -30% | -14% | -26% | -25%[46.1 µM] | x | x | x
CC(C)C[C@H]1CNC(=S)N1C[C@H]1CCCN1C[C@H](Cc1ccc(O)cc1)N1C[C@H](Cc2ccccc2)N(CCc2ccccc2)C1=S | -8% | x | -7% | x | x | x | x | x | x
CC12CCC(C(=O)NC(c3ccccc3)c3ccccc3)(OC1=O)C2(C)C (stereo unspecified) | u | 13% | -8% | u | 17% | 1% | -10% | 15% | -1
CCOc1ccc(CN(C)CC(=O)Nc2cc(OC)c([N+](=O)[O-])cc2C)cc1 | u | -23% | -11% | 0% | -6% | 8% | -22% | -20% | -8
O=C1C(NS(=O)(=O)c2cccs2)=C(N2CCOCC2)C(=O)c2ccccc21 | u | -1% | -4% | u | u | -1%[46.1 µM] | x | x | x
Cc1cc(SCC(=O)c2cc(C)n(C)c2C)nc2ccccc12 | -8% | -22% | -4% | u | -13% | u | -11% | u | 5
COc1cccc(CNc2cccc3cccnc23)c1O | 20% | -3% | -16% | -19% | -7% | 17% | -9% | 7% | 1
CC(Nc1ccnc2cc(Cl)ccc12)c1ccc(S(N)(=O)=O)cc1 (stereo unspecified) | -14% | -2% | -2% | u | -6% | -2%[46.1 µM] | x | x | x
O=Cc1cn(Cc2ccc(F)cc2)c2ccccc12 | -23% | 26% | 11% | u | 8% | u | x | x | x
O=C(Nc1ccc2c(c1)OCO2)c1ccc(Br)c(S(=O)(=O)N2CCCC2)c1 | u | u | -12% | u | -34% | u | x | x | x
CCOC(=O)c1ccc(NC(=O)c2c(NC(=O)CCC(=O)O)sc3c2CCCCC3)cc1 | -5% | 7% | -13% | -13%[46.1 µM] | 0% | u | x | x | x
COc1cc([C@@H]2c3cc4c(cc3[C@H](O)C3COC(=O)[C@@H]32)OCO4)cc(OC)c1OC (stereo partly specified) | x | x | x | u | x | u | x | x | x | G2M arrest HeLa=0.022*
Cc1cc(C(=O)Cn2nnc3ccccc3c2=O)c(C)n1-c1ccccc1F | u | u | -20% | 1.1µM* | -2% | 3.2µM* | 14µM* | 4.5µM* | -19
COc1ccc(-c2csc(NC(=O)c3ccc(OCC(=O)N4CCOCC4)c(OC)c3)n2)cc1 | u | u | -19% | u | -3% | u | 2% | u | -8
COc1cccc(C(=O)Nc2ccc(-n3nncc3-c3ccc(Br)cc3)cc2)c1OC | -27% | x | x | 2%[46.1 µM] | 7% | x | x | x | x
O=[N+]([O-])c1cc(/C=N/Nc2nc3ccccc3[nH]2)c(O)cc1O | 6% | u | -24% | 10µM* | -14% | 8.9µM* | -16% | 28µM* | -23
SMILES | FMDV antiviral | HCV inhibitor | RE007 growth inh | LASV entry inh | Sm TGR block | Marburg entry inh | WI-38 tox | PNC assembly inh | PC3M caspase | others
O=C(Cc1coc2ccc3ccccc3c12)Nc1nnc(C2CC2)s1 | -18% | u | -6% | 2.5µM* | 3% | u | -7% | 7.9µM* | 1
Cc1ccc(-n2cc(-c3ccccc3)c3c(NN4CCOCC4)ncnc32)cc1 | -21% | -14% | -9% | -9% | 1% | 3% | 16% | -20% | -2
CCOc1ccc(C(=O)N2CCCCC2CCN2CCOCC2)cc1 (stereo unspecified) | -9% | x | x | u | -5% | 15%[46.1 µM] | x | x | x
O=C1CCCCC1c1cccc2ccccc12 (stereo unspecified) | -15% | -10% | 3% | -11% | -1% | u | x | x | x
CCOCCCn1cc(C(=O)c2cc(Br)ccc2O)cc(C#N)c1=O | 6% | -18% | -28% | u | -34% | -27%[46.1 µM] | x | x | x
CC(=O)Nc1ccc(S(=O)(=O)Oc2ccc3c(c2)C(C)=CC(C)(C)N3)cc1 | x | u | x | 0.82µM* | -19% | u | -10% | 5µM* | -5
CCCCN(C(=O)Nc1ccc(Cl)cc1)C1CCN(C(C)=O)CC1 | -20% | 19% | -4% | u | 10% | 6% | 4% | -11% | -1
COc1ccccc1CNC(=O)CCn1c(=O)c2ccccc2n(CC(=O)Nc2ccc(C)cc2Cl)c1=O | -28% | x | x | -3%[46.1 µM] | 5% | 44%[46.1 µM] | x | x | x
Cc1cccnc1NC(=O)c1ccc([N+](=O)[O-])o1 | -2% | 5% | -6% | -22% | -28% | 5% | x | x | x
Cc1c2ccncc2c(C)c2c1[nH]c1ccccc12 | -21% | u | -29%[18.4 µM] | 6.5µM* | -1% | 4.1µM* | -6% | u | 3 | G2M arrest HeLa=u
